Unmarked numbers belong to inactive results. Results filed as inconclusive are left out. A call without a number means that no potency is given here. Active and inactive are the calls of the source. Calls come from the whole dose curve; as a rule, active = well fitted curve in the direction sought with a large enough effect; inconclusive = small, poorly fitted or top-dose-only effect, or another doubt; inactive = no such curve, though single readings can be large; an effect the other way counts as inactive or inconclusive.
Columns and labels:
[1] = target: Glutathione peroxidase 1 (Homo sapiens) (UniProt P07203); assay: Primary qHTS Assay for Inhibitors of Recombinant Selenoprotein Glutathione Peroxidase 1 (GPX1) (AID 1845191); note: nearly all actives have a fitted effect of over 65% in size; note: potency is the fitted concentration of half-maximal effect
Method in brief: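 NADPH consumption tracked by fluorescence at 340/450 nm between t=0 and t=15 min, room temperature. Final mix: 10 nM GPX1, 100 nM glutathione reductase, 1 mM GSH, 0.5 mM NADPH, 0.5 mM cumene hydroperoxide, 0.01% BSA; 30 min compound–enzyme preincubation.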

[2] = target: Phospholipid hydroperoxide glutathione peroxidase GPX4 (Homo sapiens) (UniProt P36969); assay: Primary qHTS Assay for Inhibitors of Recombinant Selenoprotein Glutathione Peroxidase 4 (GPX4) (AID 1845192); note: nearly all actives have a fitted effect of over 65% in size; note: potency is the fitted concentration of half-maximal effect; for activity change, negative = inhibition: series mostly up to about 50 µM
Method in brief: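 NADPH consumption followed by fluorescence at 340/450 nm, t=0 and after 15 min at room temperature. Reaction started with cumene hydroperoxide (0.5 mM final) after 30 min compound–GPX4 preincubation; final 200 nM GPX4, 100 nM GR, 1 mM GSH, 0.5 mM NADPH.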

[3] = target: Luciferin 4-monooxygenase (Photinus pyralis) (UniProt P08659); assay: Primary firefly luciferase (FLuc) qHTS assay for identification of artifact compounds. (AID 1845220); note: nearly all actives have a fitted effect of over 60% in size; note: potency is the fitted concentration of half-maximal effect; for activity change, negative = inhibition: series mostly up to about 54 µM
Method in brief: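 FLuc 10 nM; luciferin 10 uM; ATP 10 uM; Tris-acetate pH 7.6, Mg-acetate 10 mM; 15 min RT preincubation; 5 min reaction; luminescence.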

[4] = Primary fluorescence-based thiol-reactive (MSTI) qHTS assay for identification of artifact compounds. (AID 1845221); note: nearly all actives have a fitted effect of over 65% in size; note: potency is the fitted concentration of half-maximal effect;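 for activity change, negative = thiol reactive: series mostly up to about 54 µM; thiol-reactive compounds lower the probe fluorescence signal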
Method in brief: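 Probe: MSTI 4 uM, PBS pH 7.4, 2% DMSO. Incubation 1 h, RT, light-protected. Readout fluorescence 525/598 nm.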

[5] = test system: Nanoluciferase (engineered Oplophorus gracilirostris luciferase); assay: Primary Nanoluciferase (NLuc) qHTS assay for identification of artifact compounds. (AID 1845222); note: potency is the fitted concentration of half-maximal effect;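 for activity, negative = inhibition: NLuc secreted into diluted conditioned medium of S16 cells; series mostly up to about 54 µM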
Method in brief: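 NLuc from S16 cell medium (1:55) plus test compounds, 15 min, room temperature. Luminescence after Nano-Glo (1:100) addition, 5 min.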

[6] = Primary redox qHTS assay for identification of artifact compounds. (AID 1845223)
Method in brief: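 Redox-cycling detection via DTT (250 uM final) oxidation coupled to Amplex Red (25 uM)/HRP (250 mU/mL) in HBSS. 15 min preincubation plus 30 min after DTT, room temperature. Ex/Em 525/598 nm; 4-parameter Hill fit against DMSO and 10 uM DA3003.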

Glutathione peroxidase 1 (Homo sapiens), sequence (P07203 whole entry, looked up): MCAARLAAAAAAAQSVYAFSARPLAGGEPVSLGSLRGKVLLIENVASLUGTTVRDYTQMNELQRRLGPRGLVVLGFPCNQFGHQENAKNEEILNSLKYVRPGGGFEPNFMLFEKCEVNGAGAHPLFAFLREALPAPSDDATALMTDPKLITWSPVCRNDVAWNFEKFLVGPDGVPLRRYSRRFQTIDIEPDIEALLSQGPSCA
Phospholipid hydroperoxide glutathione peroxidase GPX4 (Homo sapiens), sequence (P36969 whole entry, looked up): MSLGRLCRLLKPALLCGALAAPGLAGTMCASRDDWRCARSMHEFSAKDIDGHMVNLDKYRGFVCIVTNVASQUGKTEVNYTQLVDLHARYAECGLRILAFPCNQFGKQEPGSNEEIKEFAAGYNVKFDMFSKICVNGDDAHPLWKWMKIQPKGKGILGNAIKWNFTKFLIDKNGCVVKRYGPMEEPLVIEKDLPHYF

Structure (SMILES) | Potency [1] | Potency [2] | Potency [3] | Potency [4] | Potency [5] | Potency [6] | activity change, negative = inhibition [3] | activity change, negative = thiol reactive [4] | activity, negative = inhibition [5] | redox activity (% of DA3003) [6]
CCCc1cc(C)n(C)c(=O)c1CN(C)C(=O)c1cc(-c2ccc(N3CCN(C(C)C)CC3)nc2)cc2c1cnn2C(C)C | inactive | inactive | inactive | inactive | inactive | inactive |  |  |  | 
Nc1nc2c(ncn2C2OC3COP(=O)(O)OC3C2O)c(=O)[nH]1 (stereo not given) | inactive | inactive | inactive | inactive |  | inactive |  |  |  | 
COCCCNC(=O)c1ccc(Cn2c(=O)c3ccccc3n(Cc3ccc(C(C)C)cc3)c2=O)cc1 | inactive | inactive | inactive | inactive | inactive | inactive |  |  |  | 
CO[C@H]1[C@@H](O)[C@H](O[C@H]2CC[C@@]3(C)C(CCC4C3CC[C@]35COC6(COC(=O)C6)C3CCC45O)C2)O[C@@H](C)[C@@H]1OC1OC(CO)C(OC2OC(CO)C(O)C(O)C2O)C(O)C1O (stereo not given in full) | inactive | inactive |  |  |  |  | -4.26% [at 11.6 µM] | 77.5% [at 11.5 µM] | -0.128% [at 11.6 µM] | -0.0298% [at 11.5 µM]
CCC(C)C1NC(=O)C(Cc2ccccc2)NC(=O)C(CCCCCC(=O)C(O)CO)NC(=O)C2CCCCN2C1=O (stereo not given) | inactive | inactive | inactive | inactive | inactive | inactive |  |  |  | 
C[C@@H]1C[C@H](C)CN(CCC(=O)Nc2ccc(Br)cc2)C1 | inactive | inactive | inactive | inactive |  | inactive |  |  |  | 
O=C(Nc1ccc(N(Cc2ccsc2)C(=O)Cn2nnc3ccccc32)cc1)C1CC1 | inactive | inactive | inactive | inactive |  | inactive |  |  |  | 
CC(=O)C=C=C1C(C)(C)CC(O)CC1(C)O[C@@H]1O[C@H](CO[C@H]2OC[C@](O)(CO)[C@H]2O)[C@@H](O)[C@H](O)[C@H]1O (stereo not given in full) | inactive | inactive | inactive | 5.19 µM (active) | inactive | inactive |  |  |  | 
O=C(OC1CN2CCC1CC2)N1CCc2ccccc2C1c1ccccc1 (stereo not given) | inactive | inactive | inactive | inactive | inactive | inactive |  |  |  | 
CNc1ccc([N+](=O)[O-])c(Nc2ccc3[nH]ncc3c2)n1 | inactive | inactive | inactive | 4.74 µM (active) | inactive | inactive |  |  |  | 
O=S(=O)(c1ccccc1)N(CC(F)(F)F)c1ccc(C(O)(C(F)(F)F)C(F)(F)F)cc1 | inactive | inactive | inactive | inactive | inactive | inactive |  |  |  | 
C[C@H]1[C@H](/C=C/c2ccc(-c3ccccc3C#N)cn2)[C@@H]2[C@@H](C)OC(=O)[C@@H]2C[C@@H]1C | inactive | inactive | inactive | inactive | inactive | inactive |  |  |  | 
Cc1ccc(NC(=O)c2ccc(CN3CCNCC3)cc2)cc1Nc1nccc(-c2cccnc2)n1 | inactive | inactive | 6.75 µM (active) | inactive | inactive | inactive |  |  |  | 
C=C1C(=O)O[C@@H]2/C=C(\CO)CC/C=C(\CO)[C@H](OC(C)=O)C(OC(=O)C(C)CC)C12 (stereo not given in full) | inactive | inactive | inactive | inactive | inactive | inactive |  |  |  | 
O=c1[nH]c2cccc(N3CCN(Cc4ccc(-c5ccccc5)cc4)CC3)c2o1 | inactive | inactive | inactive | inactive | inactive | inactive |  |  |  | 
COc1cc(/C=C/C(=O)NCCn2c(C(F)(F)F)cc3ccccc32)cc(OC)c1OC | inactive | inactive | inactive | inactive | inactive | inactive |  |  |  | 
CCN(c1cc(-c2ccc(CN3CCOCC3)cc2)cc(C(=O)NCc2c(C)cc(C)[nH]c2=O)c1C)C1CCOCC1 | inactive | inactive | inactive | inactive |  | inactive |  |  |  | 
O=C(NCCCc1ccccc1)C1CCC(CNS(=O)(=O)c2cccc3nsnc23)CC1 (stereo not given) | inactive | inactive | inactive | inactive | inactive | inactive |  |  |  | 
Cc1cccc(-c2[nH]ncc2-c2ccnc3ccccc23)n1 | inactive | inactive | inactive | inactive | inactive | inactive |  |  |  | 
C[C@H](CN(C)C)Oc1nc(Nc2cc3cccc(Cl)c3cn2)cnc1C#N | inactive | inactive | inactive | inactive | inactive | inactive |  |  |  | 
N#Cc1ccc(-c2ccc(S(=O)(=O)Nc3cccc(N)n3)cc2)cc1 | inactive | inactive | inactive | inactive | inactive | inactive |  |  |  | 
Cc1cc(-c2ncc(-c3cccnc3)cc2/C=C/c2ccccc2)cnc1-c1cccnc1 | 18 µM (active) | inactive | inactive | inactive | inactive | inactive |  |  |  | 
CCNc1nc(Nc2cc(F)c(C(=O)N3CCOCC3)cc2OC)ncc1C(F)(F)F | inactive | inactive | inactive | inactive | inactive | inactive |  |  |  | 
C=C1C(=O)OC2/C=C(\C)CC3C=C(CC/C=C(\C)CCC12)C(=O)O3 (stereo not given) | inactive | inactive | inactive | inactive |  | inactive |  |  |  | 
C=C1CCC[C@]2(C)CC/C(=C(/CO)C(=O)OC)C[C@@H]12 | inactive | inactive | inactive | inactive |  | inactive |  |  |  | 
COc1nc2ccc(Br)cc2cc1[C@@H](c1ccccc1)[C@@](O)(CCN(C)C)c1cccc2ccccc12 | inactive | inactive | inactive | inactive |  | inactive |  |  |  | 

Structure (SMILES) | Potency [1] | Potency [2] | Potency [3] | Potency [4] | Potency [5] | Potency [6] | activity change, negative = inhibition [3] | activity change, negative = thiol reactive [4] | activity, negative = inhibition [5] | redox activity (% of DA3003) [6]
COc1cc2c(cc1OCCCN1CCCC1)N=C(N)C21CCC1 | inactive | inactive | inactive |  | inactive |  |  |  |  | 
CC(=O)O[C@H]1C[C@@](O)(C(C)C)[C@@H]2[C@@H](OC(=O)c3ccc(O)cc3)CC(C)=CC[C@@]12C | inactive | inactive | inactive | inactive |  | inactive |  |  |  | 
COc1cc(CCc2ccc(OCC=C(C)C)cc2)cc(OC)c1OC | inactive | inactive | inactive |  | inactive |  |  |  |  | 
NCCOc1cc(C(=O)Nc2cc(OCCN)c3ccccc3n2)nc(C(=O)Nc2cc(OCCN)c3ccccc3n2)c1 | inactive | inactive | inactive |  | inactive |  |  |  |  | 
O=C(NC1(c2ccccc2)CC1)c1c(CN2CCC(N3CCCCC3)CC2)c(-c2cccc(C(F)(F)F)c2)nc2cc(Br)ccc12 | inactive | inactive | inactive | inactive |  | inactive |  |  |  | 
CC(=O)OC1C(=O)C2C3OCC4=C3[C@@](C)(CC[C@@H]4O)CC[C@]2(C)[C@H]1C(C)C (stereo not given in full) | inactive | inactive | inactive |  | inactive |  |  |  |  | 
CCO[C@H]1CN(C2CCC(O)(c3ccc4c(c3)OCO4)CC2)C[C@@H]1NC(=O)CNC(=O)c1cccc(C(F)(F)F)c1 (stereo not given in full) | inactive | inactive | inactive | inactive |  | inactive |  |  |  | 
O=C(Nc1ccn(Cc2ccc(O)cc2C(F)(F)F)n1)c1c(F)cccc1F | inactive | inactive | inactive | inactive |  | inactive |  |  |  | 
c1ccc(-c2ccc(CNc3nc(-c4ccccn4)nnc3-c3ccccc3)cc2)cc1 | inactive | inactive | inactive | inactive |  | inactive |  |  |  | 
C#Cc1cccc(Nc2nc3cc(C(=O)O)ccc3c3cncnc23)c1 | inactive | inactive | inactive | inactive |  | inactive |  |  |  | 
CC(C)(Cc1nc(-c2ccc(O)cn2)no1)C(=O)NC1=C(C(=O)O)CCCC1 | inactive | inactive | inactive | inactive |  | inactive |  |  |  | 
COc1c(F)cccc1C(=O)N1C[C@@H](C)CC[C@H]1CNc1ccc(Br)cn1 | inactive | inactive | inactive | inactive |  | inactive |  |  |  | 
CC[C@@H](C)Nc1cc(C(=O)NC2CC3CCC(C2)N3c2ccc(C(=O)C3CC3)cn2)c(C)cc1C(N)=O (stereo not given in full) | 16.3 µM (active) | 5.7 µM (active) | inactive |  | inactive |  |  |  |  | 
COc1cc(N2CCC(N3CCN(C)CC3)CC2)ccc1Nc1ncc(Cl)c(Nc2ccccc2P(C)(C)=O)n1 | inactive | inactive | inactive |  | inactive |  |  |  |  | 
CC1CCCC(O)CCC/C=C/c2cc(OS(=O)(=O)O)cc(O)c2C(=O)O1 (stereo not given) | inactive | inactive | inactive | inactive |  | inactive |  |  |  | 
C/C1=C\[C@@H](C)C[C@@H](C)[C@@H](Cc2cnco2)OC(=O)/C(C)=C/[C@@H](C)C[C@@H](C)[C@@H](Cc2cnco2)OC1=O | inactive | inactive | inactive | inactive |  | inactive |  |  |  | 
CC(=O)C1(C)CCC2C3C=C(C)C4=CC(=O)CCC4(C)C3CCC21C (stereo not given) | inactive | inactive | inactive | inactive |  | inactive |  |  |  | 
C=CC(C)(O)CC/C=C(/C)COC(=O)C(C)C1CCC(C)(C=C)O1 (stereo not given) | inactive | inactive | inactive | inactive |  | inactive |  |  |  | 
COc1ccc(-c2ccccc2)cc1NS(=O)(=O)c1cc(Cl)cc(Cl)c1O | inactive | inactive | inactive |  | 7.38 µM (active) |  |  |  |  | 
O=C(NCCCNC(=O)c1ccc[nH]c1=O)c1cc(-c2ccccc2)on1 | inactive | inactive | inactive | inactive |  | inactive |  |  |  | 
C/C=C(\C)[C@@H]1C(C)=C[C@@H]2[C@H]([C@@H]1/C=C/C=C/C(=O)O)[C@@H](C)CC[C@@H]2O | inactive | inactive | inactive |  | inactive |  |  |  |  | 
CCC(C)C(=O)OC12C(OC(C)=O)C(C)C3(O)C(C=C(CO)CC4(O)C(=O)C(C)=CC43)C1C2(C)C (stereo not given) | inactive | inactive | inactive | inactive |  | inactive |  |  |  | 
CC(=O)O[C@@H]1C[C@@]23C[C@@]24CC[C@H](O[C@@H]2OC[C@H](O)[C@H](O)[C@H]2O)C(C)(C)[C@@H]4CC[C@H]3[C@]2(C)[C@@H](O)C34O[C@H](C[C@@H](C)[C@@H]3[C@@]12C)[C@@H](C(C)(C)O)O4 | inactive | inactive | inactive | inactive |  | inactive |  |  |  | 
C/C=C/C=C/C=C/C(=O)O[C@@H]1C=C2COC(=O)[C@]2(O)[C@@]2(C)CCCC(C)(C)[C@H]12 | inactive | inactive | inactive | inactive |  | inactive |  |  |  | 
CCCCOC(=O)NS(=O)(=O)c1sc(CC(C)C)cc1-c1ccc(Cn2ccnc2)cc1 | inactive | inactive | inactive | inactive |  | inactive |  |  |  | 
Cc1c(F)ccc(C(=O)Nc2cc([N+](=O)[O-])ccc2N2CCN(C)CC2)c1Cl | inactive | inactive | inactive |  | inactive |  |  |  |  | 

From PubChem BioAssay (NCATS)
